In all, about 48,000 compounds went through this assay and about 13,000 (27%) showed an effect of 50% or more. The list shows a part of the results.
test system: Wolbachia pipientis; test: Anti-Wolbachia Cell-Based Screen; type: functional; design: scale not given: in the data most compounds retested in dose-response had high values; conditions: 5 µM

| SMILES | Percent Effect [%] |
| --- | --- |
| CN(C)C(=O)c1cccc(NC(=O)N(CCO)Cc2ccsc2)c1 | 5.648 |
| Cc1ccc(N2CCC3(CC2)CCN(C2CCOCC2)CC3)nn1.O=C(O)C(F)(F)F | -17.16 |
| CCOc1cccc(C(=O)N2CCC3(CC2)[C@H](O)C[C@@H]3OC)c1 | 2.834 |
| CS(=O)(=O)CC(=O)N1C[C@H]2CCC[C@@]2(COc2ccccn2)C1.O=C(O)C(F)(F)F | 109.7 |
| CCCc1nnc(N(C)CC2CCN(CC(C)C)C2)o1 (stereo not drawn) | 22.96 |
| CC(=O)NCC(=O)N1CCN(Cc2ccncc2)c2ncccc2C1 | -10.24 |
| O=C(NC1CCN(c2ccccc2OC(F)F)C1)c1c[nH]nn1 (stereo not drawn) | 107.7 |
| c1cncc(-c2ccnn2CN2CCC3(CC2)OCCO3)c1 | -11.32 |
| CC(=O)N1CCC(C(=O)NCCN2CCCC(C)C2)CC1 (stereo not drawn) | 4.421 |
| O=C(Nc1ccc(-n2cccn2)cc1)N1C[C@H](O)[C@@H](N2CCOCC2)C1 | 1.189 |
| Cc1cc(C)n(-c2cncc(NCCNC(=O)CC3CCCC3)n2)n1 | 5.332 |
| CC(C)N1CCc2ncn(C(C)C)c2C1C(=O)NCCN1CCCC1 (stereo not drawn) | -11.46 |
| CC(C)C(=O)N1CCC2(CC1)NC(=O)[C@H]1CN(C(=O)N(C)C)C[C@H]12 | -23.47 |
| Cc1noc(C)c1CN1C[C@@H](NC(=O)N(C)C)[C@H](C(C)C)C1 | -17.12 |
| CC(=O)N1[C@H](Cn2cncn2)C[C@@H]2CN(Cc3nccs3)CC[C@@H]21 | 4.372 |
| CC(C)C(=O)N1CCCC1c1nc(N(C)C)ncc1-c1ccc(Cl)cc1 (stereo not drawn) | 126.5 |
| c1ccc2nc(N3CCCC3)c(NCc3nnc4n3CCC4)nc2c1 | -27.33 |
| O=C(NC[C@H]1CC[C@H](c2ccnc3ncnn32)CC1)C1CC1 | 132.8 |
| CCC(C)(NCC(=O)OC)c1nccs1 (stereo not drawn) | -7.626 |
| N#Cc1nccnc1NC1CCN(c2c(F)cccc2F)C1 (stereo not drawn) | 7.205 |
| CN1CCO[C@@H]2CN(C(=O)COc3cccc(Cl)c3)C[C@@H]2C1.O=C(O)C(F)(F)F | -8.699 |
| N#Cc1ccc(CN2CCCCC2Cn2cncn2)c(F)c1 (stereo not drawn) | -2.215 |
| COCC(O)CNC(=O)c1coc(COc2cccc(F)c2)n1 (stereo not drawn) | 3.844 |
| O=C(CNCCn1cccn1)NCC1(c2ccccc2)CCCC1 | 152.5 |
| Cc1cc(C)c2cc(CNCc3cccnc3)c3nn(C)c(=O)n3c2c1 | 113.3 |
| Cc1ccccc1C(CNc1ncnc2c1CCNC2)N(C)C (stereo not drawn) | 84.04 |
| CCc1ccc(CN(C)Cc2cnc(S(=O)(=O)CC)n2CCOC)cc1 | -8.303 |

| SMILES | Percent Effect [%] |
| --- | --- |
| Clc1ccc(-c2c[nH]c([C@@H]3COCCN3)n2)cc1 | -8.999 |
| CN(C)CC(=O)N1Cc2cc(N(C)C)ccc2C1c1cnco1 (stereo not drawn) | -12.83 |
| CCc1nc(C2CCCN2Cc2nccn2Cc2ccccc2)no1 (stereo not drawn) | 3.12 |
| NCC1CN(c2nc(-c3cccnc3)nc3c2CCNCC3)CCO1 (stereo not drawn) | -59.49 |
| COC(=O)C(NC(=O)C1CCCC1)c1cc(F)ccc1F (stereo not drawn) | 111.2 |
| CC(O)(CNC(=O)NCc1cccc(-n2cncn2)c1)c1ccco1 (stereo not drawn) | 22.01 |
| CC(C)(C)C(=O)N1CCC(n2cc(C3(O)CCCC3)nn2)CC1 | -19.86 |
| CSCCCN1CCn2nc(CNC(=O)N(C)C)cc2C1 | -17.64 |
| CCOC(=O)C1CCN(C(=O)c2cc(F)ccc2-n2cnnn2)CC1 | 122.3 |
| Cn1cccc1C(=O)N1CCCC2(CCCN2S(C)(=O)=O)C1 (stereo not drawn) | 2.477 |
| COc1cccc(OC)c1-c1ccnc2cc(CC(=O)NC(C)C)nn12 | 87.37 |
| O=C1CCCCN1c1cccc(CNC2CCCC2)c1 | 0.3467 |
| COc1ccc(Br)cc1CCC(=O)N1CCCC1 | -8.693 |
| C[S+]([O-])c1nncn1CC(=O)c1ccc2c(c1)CCC2 (stereo not drawn) | -5.964 |
| Cc1cccc2c1cnn2CCCNC(=O)CCCC(=O)O | -9.765 |
| CC(C)NS(=O)(=O)c1cc(C(=O)O)cc(-n2cc3c(n2)CCC3)c1 | -3.943 |
| CC(=O)Nc1cccc2c1ccn2CC(=O)Nc1nc[nH]n1 | 99.64 |
| Cc1ccc(N2CCCN(C(=O)C3(C#N)CCCCC3)CC2)nn1 | 12.99 |
| CN(C)c1nc2c(c(N3CCC(O)CC3)n1)CN(CC1CCOC1)CC2 (stereo not drawn) | 9.412 |
| CCNc1ccnc(N2CCCC(CCOC)(C(=O)O)C2)n1 (stereo not drawn) | -0.7265 |
| CC(NCc1cc2cc(F)ccc2o1)c1nnc2n1CCCC2 (stereo not drawn) | -7.412 |
| COCCOc1ncccc1C(=O)N(C)c1nccs1 | -66.02 |
| CN1CC(c2ccccc2)CC2(CCN(C(=O)c3cccnn3)CC2)C1 (stereo not drawn) | 0.4144 |
| NC(=O)c1cc2c(nc1CCOc1ccc(F)cc1)CCC2 | 109.9 |
| CCN1CCN(Cc2ccnc(-c3cccnc3)n2)CC1.O=C(O)CC(O)(CC(=O)O)C(=O)O | -7.954 |
| Cc1cccc(OC2CCN(c3nc(N)nc4[nH]cnc34)CC2)c1 | -26.6 |

— ChEMBL document CHEMBL3988442, “University of Dundee, Small-Polar-MMV Screening Library” (2021)
